Bioassay records: PubChem, several laboratories
Only some compounds are listed: those with a hit (about 1.5% of all), similar ones and a draw of the others.
ARNT TACC3 PPI = disruptors of ARNT/TACC3 protein interaction, primary screen, biochemical, AlphaScreen, single concentration; AID 623870, 2012; Transforming acidic coiled-coil-containing protein 3 (Homo sapiens), Q9Y6A5; actives 0.66% (n = 390,000); AlphaScreen His-ARNT PAS-B/GST-TACC3 binding, luminescence; TACC3 fragment carries E629A point mutation; inhibition, % at 9.99 µM;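 active means mean inhibition of replicates at least 50% and at least half of replicates each reaching 50%; inconclusive means half or more replicates reach 50% but mean below 50%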
Rin1 Abl inh = inhibitors of Rin1-Abl protein binding, primary screen, biochemical, TR-FRET | AID 588664, 2011 | Tyrosine-protein kinase ABL1 (Homo sapiens) + Ras and Rab interactor 1 (Homo sapiens), … | inhibition, % at 7.35 µM | actives 0.4% (n = 360,000); in the data active means inhibition above about 5%, passing the limit was not always enough
AI-2 QS mod = Vibrio harveyi AI-2 quorum sensing modulators, primary screen, JMH597 strain, luminescence/OD600 ratio; Vibrio harveyi JMH597 AI-2 luminescence/OD600 ratio, 9 h; active compounds read low; strain lacks LuxN and CqsS sensors; 0 = neutral-control median; activity change, % at 7.5 µM; actives 0.4% (n = 300,000); AID 2094, 2009; in the data active means activity change below about -75%, passing the limit was not always enough; inconclusive means no clear call, values can overlap the other calls;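 further: luminescence divided by OD600 gain over 9 h not by final OD600 alone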
sPLA2-III inh = human group III sPLA2 inhibitors, primary screen, biochemical, QFRET, BODIPY PC-A2 liposome substrate. QFRET BODIPY PC-A2 liposome hydrolysis, fluorescence. AID 743126, 2013. actives 0.56% (n = 370,000). inhibition, % at 12.2 µM;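 active means inhibition above mean plus 3 SD of compounds lying within the high and low control bounds, cut at about 19% in these data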
Target sequence (Q9NZ20 whole entry, looked up): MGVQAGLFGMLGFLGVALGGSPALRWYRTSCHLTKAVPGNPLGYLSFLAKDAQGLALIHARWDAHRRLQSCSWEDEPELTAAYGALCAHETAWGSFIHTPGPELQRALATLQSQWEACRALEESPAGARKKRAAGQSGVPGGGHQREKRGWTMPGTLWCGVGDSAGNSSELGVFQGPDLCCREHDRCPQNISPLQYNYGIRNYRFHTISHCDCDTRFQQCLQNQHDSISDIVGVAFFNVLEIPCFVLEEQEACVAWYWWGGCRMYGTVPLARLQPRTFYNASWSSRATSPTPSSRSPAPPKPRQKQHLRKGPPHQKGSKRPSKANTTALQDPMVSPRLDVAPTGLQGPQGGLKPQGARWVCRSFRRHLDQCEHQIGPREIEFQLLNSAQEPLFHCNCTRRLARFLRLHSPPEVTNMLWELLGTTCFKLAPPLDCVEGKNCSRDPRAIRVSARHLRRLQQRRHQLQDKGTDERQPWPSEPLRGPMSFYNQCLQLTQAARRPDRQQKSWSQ
ARNT Alpha ctr-1 = AlphaScreen signal interference compounds, dose response, artefact control for ARNT-TACC3 interaction inhibitor project, biochemical, luminescence, cherry-pick. shares compounds with ARNT TACC3 PPI. His-ARNT PASB-GST AlphaScreen artifact counter-screen. AC50, µM (titrated, usually from 68 µM). actives 50% (n = 1,200);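 active means every separate test run was called active for a drop in luminescence, with AC50 within twice the top valid dose, actives reach about 71 µM in these data; inconclusive means the separate test runs disagree in their calls; inactive means all runs inactive, including signal change in the wrong direction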
ARNT Alpha ctr-2 = AlphaScreen signal interference by compounds, dose response, artefact control for ARNT/TACC3 disruptor project, biochemical, dual-tagged ARNT, dry powder; shares compounds with ARNT TACC3 PPI; Dual-tagged His-ARNT PASB-GST AlphaScreen artifact counter-screen; AC50, µM; actives 70% (n = 45);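 active means luminescence drop, with half-maximal potency fitted within twice the sample's top valid dose, cut at about 70 µM in these data; inactive means the rest, including signal moving the wrong way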
Numbers stand for hits; i = inactive; ? = inconclusive; nt = no result shown; + = active, no number.

SMILES	ARNT TACC3 PPI	Rin1 Abl inh	AI-2 QS mod	sPLA2-III inh	ARNT Alpha ctr-1	others
C[C@H]1CCCCO[C@H](CN(C)Cc2ccc(C(=O)O)cc2)[C@@H](C)CN([C@@H](C)CO)C(=O)c2cc(NS(=O)(=O)c3ccc(F)cc3)ccc2O1	i	nt	nt	nt	nt
O=c1[nH]cnc2c1C(c1ccccc1[N+](=O)[O-])c1c(nc[nH]c1=O)O2	50	i	i	i	i
CN(CCCNC(=O)c1ccc(/C=N/O)nc1)CCCN(C)Cc1ccccc1	nt	i	i	i	nt
Cn1c(N)c(C(=O)c2cc(-c3ccccn3)nc3ccccc23)c(=O)[nH]c1=O	28.9	i	i	i	i
CCNC(=O)C[C@@H]1CC[C@H]2[C@@H](COC[C@H](O)CN2C(=O)Nc2cccc(OC)c2)O1	i	nt	nt	nt	nt
COc1ccc(CNC(=O)C[C@@H]2C[C@@H]3c4cc(NC(=O)CC5CC5)ccc4O[C@@H]3[C@@H](CO)O2)cc1	i	nt	nt	nt	nt
C[C@H](CO)N1C[C@H](C)[C@H](CN(C)S(=O)(=O)c2ccc(F)cc2)Oc2c(NC(=O)C3CCOCC3)cccc2C1=O	i	nt	nt	nt	nt
O=C(C[C@@H]1C[C@@H]2c3cc(NC(=O)c4ccc5c(c4)OCO5)ccc3O[C@@H]2[C@@H](CO)O1)NCc1cc(F)ccc1F	i	nt	nt	nt	nt
O=C(Cn1nnc(-c2ccccc2)n1)N/N=C/c1cc([N+](=O)[O-])ccc1O	i	i	i	i	nt
CCCC(=O)NC(c1cccs1)c1cc([N+](=O)[O-])c2cccnc2c1O (stereo not drawn)	58.2	i	i	i	9.85µM
C[C@H]1CN([C@@H](C)CO)C(=O)c2cc(NC(=O)Nc3cccc4ccccc34)ccc2O[C@@H]1CN(C)C(=O)Nc1ccc(C(F)(F)F)cc1	+	nt	nt	nt	i
Cc1ccc(Nc2c(-c3ccccn3)nc3cc(C)ccn23)cc1	62.0	i	i	i	12.7µM
CCOC(=O)c1ccccc1NC(=O)CSc1nccn1C	i	i	i	i	nt
Cc1noc(C)c1NC(=O)Nc1ccc2c(c1)C(=O)N([C@H](C)CO)C[C@@H](C)[C@H](CN(C)C(=O)NC1CCCCC1)O2	i	nt	nt	nt	nt
C[C@@H]1CN([C@@H](C)CO)C(=O)c2cccc(NS(=O)(=O)c3cccs3)c2O[C@H]1CN(C)CC1CCCCC1	i	nt	nt	nt	nt
C[C@@H]1CCCCO[C@@H](CN(C)C(=O)Cc2ccccc2)[C@H](C)CN([C@H](C)CO)C(=O)c2cc(NC(=O)C3CCCCC3)ccc2O1	i	nt	nt	nt	nt
C#CCOCCOCCOCCNc1nc(N2CCN(C(=O)[C@H](CCC(=O)O)n3cc(C(N)CO)nn3)CC2)nc(N2CCN(C(=O)[C@H](Cc3ccc(O)cc3)n3cc(C(N)CC(C)C)nn3)CC2)n1 (stereo partly drawn)	nt	nt	i	nt	nt
Cc1cc(C)c(Nc2n[nH]c(=S)s2)cc1C	nt	i	nt	i	nt
CN1CCN(C(=O)C[C@H]2C[C@@H]3c4cc(NC(=O)C5CCOCC5)ccc4O[C@@H]3[C@@H](CO)O2)CC1	i	nt	nt	nt	nt
COCc1cc(CN2CCN(C)CC2)c(O)c2ncccc12	66.6	i	i	i	10.1µM
N#Cc1cc(N2CCCCC2)c([N+](=O)[O-])cc1C#N	i	i	i	i	nt
COCC(=O)N[C@H]1CC[C@H](CC(=O)N2CCCCC2)O[C@@H]1CO	i	nt	nt	nt	nt
O=C(CSc1ccc(-c2ccccn2)nn1)NCc1ccc(F)cc1	54.7	i	i	i	29µM
Cc1ccc(C2CCN(C(=S)Nc3cccc(C)c3)C2)cc1 (stereo not drawn)	57.7	i	i	i	i
O=S(=O)(NC1CCN(Cc2ccc(OCCO)cc2)CC1)c1cccc2cccnc12	112.9	nt	nt	nt	24.8µM
SMILES	ARNT TACC3 PPI	Rin1 Abl inh	AI-2 QS mod	sPLA2-III inh	ARNT Alpha ctr-1	others
COC(=O)c1ccc(NCc2cc(O)ccc2O)cc1O	i	i	nt	i	nt
CN(C)C(=O)C[C@@H]1CC[C@@H](NC(=O)C2CC2)[C@@H](CO)O1	i	nt	nt	nt	nt
C[C@@H]1CN([C@H](C)CO)C(=O)c2cc(C#CC3CCCCC3)cnc2O[C@H]1CN(C)C(=O)C1CCCCC1	i	nt	nt	nt	nt
COCC(=O)N(C)C[C@@H]1Oc2ncc(-c3ccccc3F)cc2C(=O)N([C@H](C)CO)C[C@@H]1C	i	nt	nt	nt	nt
CO[C@@H]1CN(C)C(=O)c2cc(NC(C)=O)ccc2OC[C@H](C)N(CC2CC2)C[C@@H]1C	i	nt	nt	nt	nt
CCN(C(=O)COc1cccc2cccnc12)C1CCS(=O)(=O)C1 (stereo not drawn)	53.2	i	i	i	i
COc1ccc(C(=O)NNC(=O)Cc2coc3cc(OC)ccc23)cc1	57.5	i	nt	i	i
C[C@H]1CN([C@@H](C)CO)C(=O)c2cccc(NC(=O)Nc3cccc4ccccc34)c2O[C@@H]1CN(C)S(=O)(=O)c1ccc(Cl)cc1	52.7	nt	nt	nt	25.1µM
O=C(CSc1cccc2cccnc12)Nc1ccc(S(=O)(=O)N2CCOCC2)cc1	74.2	i	i	i	32.9µM
COc1ccc2c(CC(=O)Nc3ccccc3OC)coc2c1	i	i	i	i	nt
Cc1cccc(CSc2cccc3cccnc23)c1	61.7	i	i	i	13.1µM
C[C@H]1CN([C@@H](C)CO)S(=O)(=O)c2ccc(C#CC3(O)CCCC3)cc2O[C@@H]1CN(C)C(=O)c1ccccc1	i	nt	nt	nt	nt
COc1ccc(-c2ccc3c(c2)[C@@H]2[C@@H](CCN2C(=O)NC2CCCCC2)[C@H](CO)N3C)cc1	i	nt	nt	nt	nt
O=C(Nc1ccccc1C(F)(F)F)c1ncn[nH]1	59.0	i	i	i	i
c1ccc(-c2nccc(-c3ccco3)n2)nc1	59.2	i	i	i	56.5µM
COCc1cn(CC[C@H]2CC[C@@H](NC(=O)c3ccccc3)[C@@H](CO)O2)nn1	i	nt	nt	nt	nt
C[C@@H]1CN([C@@H](C)CO)C(=O)c2cc(NS(C)(=O)=O)ccc2O[C@@H](C)CCCCO[C@@H]1CN(C)C(=O)CCC(F)(F)F	i	nt	nt	nt	nt
FC(F)(F)c1cnc(-c2cnc(-c3ccccn3)nc2)c(Cl)c1	55	i	i	i	i
N/C(=N\NS(=O)(=O)c1cc(C(F)(F)F)cc(C(F)(F)F)c1)c1ccccn1	56.8	i	i	i	i
CCCCC(=O)NC(c1cccc([N+](=O)[O-])c1)c1ccc2cccnc2c1O (stereo not drawn)	61.1	i	nt	i	8.12µM
O=C(c1ccccc1F)N1CC[C@@H]2[C@H](CO)Nc3ccc(Br)cc3[C@@H]21	i	nt	nt	nt	nt
O=C(NCCCn1ccnc1)C(=O)NCC1OCCCN1S(=O)(=O)c1ccccc1 (stereo not drawn)	39.6	i	i	i	i
CC1CCN(S(=O)(=O)c2ccc(C(=O)Nc3nnc(-c4ccno4)o3)cc2)CC1	nt	nt	nt	nt	nt	ARNT Alpha ctr-2=i
O=C(Cc1ccccc1)Nc1ccc(S(=O)(=O)N2CCCC2)cc1	i	i	i	i	nt
C[C@@H]1CN([C@@H](C)CO)C(=O)c2cc(N(C)C)ccc2O[C@@H](C)CCCCO[C@@H]1CN(C)C(=O)Nc1ccc(F)cc1	i	nt	nt	nt	nt
